# HT1080-NT tox: qHTS for induction of synthetic lethality in tumor cells producing 2HG: qHTS for the HT-1080-NT fibrosarcoma cell line; HT-1080-NT fibrosarcoma viability, CellTiter-Glo ATP luminescence, 48 h; Potency, µM (doses to about 46.1 µM), for the others: at the highest dose activity, negative = less viability, actives largely listed as cytotoxic; hit rate 1.6% among 360,000; AID 686970, 2013;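 also: NT is the 2HG producing partner of a matched IDH1 knockdown line; 0% = DMSO-treated cells and -100% = media-only wells without cells; nearly all actives have a fitted effect of over 55% in size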
#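 Viability of the 2HG-overproducing fibrosarcoma line after 48 hours of compound exposure at 37 degrees C was determined by luminescence with CellTiter-Glo, and concentration-effect curves were then fitted and categorized.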
# HT1080 IDH1KD tx: qHTS for induction of synthetic lethality in tumor cells producing 2HG: qHTS for the HT-1080-IDH1KD cell line | Potency, µM (titrated, usually from 46.1 µM), for inactives: at the highest dose activity, negative = toxicity, actives largely listed as cytotoxic | hit rate 2% among 360,000 | HT-1080 IDH1 knockdown viability, ATP luminescence, 48 h;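 also: 0% = DMSO wells and -100% = cell-free medium wells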
#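 Viability of IDH1-knockdown HT-1080 fibrosarcoma cells was assessed by CellTiter-Glo after 48 h at 37 °C with titrated compound; concentration-effect curves were classified by fit quality and response size.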
# ATXN viability: Viability Counterscreen for Primary qHTS for Inhibitors of ATXN expression; S2 cells (HEK-293 line with an ATXN2-luciferase reporter) viability, CellTiter-Fluor protease fluorescence, 24 h; Potency, µM (highest dose often 56.7 µM), usual class: cytotoxic; hit rate 0.49% among 400,000; AID 651635, 2014; also: nearly all actives have a fitted effect of over 40% in size
# TGFb SMAD3 inh: qHTS for Inhibitors of TGF-b | HepG2 CAGA-GFP TGF-b/SMAD3 reporter, GFP fluorescence, 18 h; TGF-beta stimulated, 500 pg/mL final | Potency, µM (series often up to 46.1 µM), without a hit: top-dose activity, negative = inhibition, actives largely listed as inhibitors | hit rate 1.2% among 410,000 | AID 588855, 2011; also: % is scaled to controls: 0 for no effect and ±100 for the full control effect; nearly all actives have a fitted effect of over 65% in size
#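 Smad-responsive CAGA-GFP expression was quantified in HEPG2 cells exposed to compounds and 500 pg/mL final TGF-beta for 18 h at 37 degrees C; unstimulated wells defined full inhibition.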
# ATXN2 expr inh: Primary qHTS for Inhibitors of ATXN expression. HEK-293 ATXN2-luciferase reporter, luminescence, 24 h. hit rate 0.72% among 360,000. Potency, µM (top dose mostly 57 µM), without a hit: top-dose activity change, negative = inhibition, most hits filed as inhibitors; also: % is scaled to controls: 0 for no effect and ±100 for the full control effect; nearly all actives have a fitted effect of over 55% in size
#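 ATXN2-luciferase reporter cells (luciferase flanked by upstream and downstream ATXN2 gene portions) were treated 24 h at 37 °C with compounds at up to 57 uM. SteadyGlo luminescence gave expression; GF-AFC fluorescence gave viability.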
# HepG2 viability: qHTS for Inhibitors of TGF-b: Cytotox Counterscreen; hit rate 0.76% among 410,000; AID 588856, 2011; HepG2 CAGA-GFP viability, ATP luminescence, 18 h; Potency, µM (highest dose often 46.1 µM), inactives show at the highest dose activity change, negative = cytotoxicity, hits mostly cytotoxic
#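 HepG2 CAGA-GFP cells (1000/well, DMEM with 1% FBS) received compound, then TGF-beta at 500 pg/mL final, and were incubated 18 hours at 37 degrees C. Viability was read by CellTiter-Glo luminescence. Media-only wells were set as complete cell-killing and DMSO as no toxicity.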
# Numbers without * were called inactive; i = inactive; ? = inconclusive; . = not tested or not shown; [ ] = another dose, or the depositor's remark. A selection: hits, their analogues and other compounds. The true share with any hit is near 3.8%. Calls follow the shape of the dose curve; as a rule, active = well fitted curve in the direction sought with a large enough effect; inconclusive = small, poorly fitted or top-dose-only effect, or another doubt; inactive = no such curve, though single readings can be large; an effect the other way counts as inactive or inconclusive. Potency is read from the fitted curve at half-maximal effect.
SMILES,HT1080-NT tox,HT1080 IDH1KD tx,ATXN viability,TGFb SMAD3 inh,ATXN2 expr inh,HepG2 viability
COc1ccc(C(CNC(=O)c2ccc(-c3ccccc3)cc2)N(C)C)cc1OC (stereo not drawn),18µM*,21µM*,i,-2%,-31%,-24%
CCOC(=O)/C=C(\C)Sc1cc(=O)oc2ccccc12,15µM*,16µM*,i,-5%,3%,-31%
O=C1N(Cc2cccc(Cl)c2)C[C@@H]2C[C@@H](c3cccn3-c3cccnc3)N3CCC[C@@]123,-7%,-24%,?,16µM*,?,-42%
Cc1ccc(C(=O)O/N=C(\N)c2ccccn2)cc1,15µM*,?,i,-6%,13µM*,-40%
NC(=O)c1cc(N2C(=O)C=CC2=O)ccc1Cl,?,16µM*,.,-13%,?,0%
COc1cccc(C(=O)Nc2nc(-c3nnn(-c4ccccc4C(F)(F)F)c3C)ns2)c1,.,.,i,13µM*,-25%,-54%
Cc1cc2ccccn2c1C(=O)c1cccc([N+](=O)[O-])c1,-16%,?,i,-3%,.,2%
COc1ccc(Nc2ncnc3sc(-c4ccccc4)cc23)cc1OC,-12%,-11%,i,5%,-5%,-29%
Cc1cc([C@@H](C)Nc2ccccc2C(=O)O)c2nc(N3CCOCC3)cc(=O)n2c1,.,.,.,.,-4%[116 µM],.
COC(=O)C1=CN(Cc2cccs2)C=C(C(=O)OC)C1c1cccc(Cl)c1,-8%,-23%,?,?,-18%,10µM*
COc1ccc(CNC(=O)CSc2nc(-c3ccccc3)cc(-c3cccs3)c2C#N)cc1,-8%,-17%,i,-5%,?,-19%
O=C(Nc1ccccc1)Nc1csc2ccccc12,-22%,?,i,?,41%,18µM*
CCOc1ccc(CCNC(=O)c2nn(C)c3c2CSc2ccccc2-3)cc1,.,.,.,?,.,-20%
O=C(Nc1ccc(N2CCCC2)c(Cl)c1)c1ccc([N+](=O)[O-])o1,5.8µM*,5.8µM*,i,?,39%,-79%
CC(=O)N1CCN(C(=O)c2[nH]c(C(F)(F)F)nc2-c2ccccc2)CC1,6%,20%,i,?,1%,-4%
Nc1cccc2c1C(=O)N(C(=O)/C=C/c1ccc(F)cc1)C2=O,?,18µM*,.,?,?,0%
CCCc1cc(-c2[nH]ncc2-c2ccc3c(c2)OCCCO3)c(O)cc1O,-11%,-14%,?,?,?,-60%
COc1ccccc1NC(C)C(=O)c1c(C)[nH]c2ccccc12 (stereo not drawn),.,.,.,-21%,.,-10%
CC(C)c1ccc(C(=O)C[N+]2(C)CCOCC2)cc1,.,.,.,10%,.,-10%
Cc1cc(O)c(C(C)C)cc1NC(=O)Nc1ccc([N+](=O)[O-])cc1,-23%,?,i,1%,1%,9%
CCn1c(=O)n(CC)c2cc(S(=O)(=O)N3CCc4ccccc43)ccc21,10µM*,?,i,-2%,?,-36%
O=[N+]([O-])c1cc(O)c2ncccc2c1,1.8µM*,2.3µM*,?,5µM*,5µM*,4µM*
c1cnc2cc3c(cc2n1)[C@@H]1CNC[C@H]3C1,.,.,i,.,.,.
O=C(NCCCO)C(=O)Nc1ccc2c(c1)N(S(=O)(=O)c1cccs1)CCC2,1%,5%,i,18%,9%,-20%
CC(C)(C)c1ccc(OCCCCCCN2CCNCC2)cc1,?,23µM*,?,?,?,-173%
SMILES,HT1080-NT tox,HT1080 IDH1KD tx,ATXN viability,TGFb SMAD3 inh,ATXN2 expr inh,HepG2 viability
COc1ccc(NC(=O)N2CCN(c3cc(-c4noc(C)n4)ccc3C)CC2)c(OC)c1,.,.,i,-26%,7%,-22%
CC[C@]12c3[nH]c4cc(-c5ccco5)ccc4c3CCN1C(=O)[C@@H](CC(=O)NC/C=C(\C)CCC=C(C)C)C[C@@H]2C(=O)N1CCN(C(=O)C2CC2)CC1,?,?,i,?,?,-12%
O=C(C1CCC1)N1CCc2cc(S(=O)(=O)Nc3ccc4c(c3)OCO4)ccc21,-16%,16µM*,i,-4%,-11%,-17%
CCCN1CCN(CCCNC(=O)c2cc3c(Cl)nc4ccccc4c3s2)CC1,.,.,?,?,?,13µM*
O=C(CCNc1ccc(Cc2ccncc2)cc1)c1cccc([N+](=O)[O-])c1,-6%,?,i,-9%,-30%,-13%
CC1CCCC(C)N1C(=O)c1ccccc1Nc1ccc(SC(F)F)cc1 (stereo not drawn),23µM*,?,i,?,-21%,-48%
COc1cccc(CNC(=O)C2CCN(S(=O)(=O)N3CCC4(CC3)OCCO4)CC2)c1,-1%,1%,i,3%,-1%,3%
CCOC(=O)C1=C(N)n2c(s/c(=C\c3ccco3)c2=O)=C(C(=O)OCC)C1c1ccco1 (stereo not drawn),16µM*,7.9µM*,i,9%,-5%,4%
Cc1cc(NC(=O)c2ccccc2)n(-c2nc3ccccc3[nH]2)n1,11%,8%,?,8%,-35%,-27%
CCCC(O)(c1ccc(CC)cc1)C(CN1CCOCC1)c1ccccc1 (stereo not drawn),33µM*,21µM*,i,?,-23%,-28%
Cc1ccc(Cl)cc1N1CCN(S(=O)(=O)c2ccc3[nH]c4c(c3c2)CCCC4)CC1,.,.,i,10µM*,-6%,-4%
O=C1Nc2ccccc2N(C(=O)c2c(F)cccc2F)C1c1nc2ccccc2[nH]1 (stereo not drawn),-29%,?,i,.,4%,.
O=[N+]([O-])c1ccc(SNc2ccccc2)c([N+](=O)[O-])c1,-11%,-12%,i,?,-12%,0%
Cc1cc2c(c(-c3cnccn3)c1)OC(CNC(=O)c1c(F)cccc1Cl)C2 (stereo not drawn),.,.,i,.,.,.
COc1ccc(OC)c(Nc2nc(NCc3ccco3)nc(N)c2[N+](=O)[O-])c1,-3%,-2%,i,?,?,-19%
N#C/C(=C\Nc1ccc2cn[nH]c2c1)c1nc(-c2ccccc2)cs1,?,?,i,0%,-22%,-14%
CCN(CC)S(=O)(=O)c1ccc(NC(=O)CSc2cccc[n+]2[O-])cc1,2%,10%,i,13%,3%,10µM*
